# Columns and labels:
# Experiment in all cases: PBM binding z-score (relative to random genomic background probes); higher = stronger binding; sequences stand for … in GC…GCGATTGACAGCGTAGAATGAAGG
# [1] = system: RARb homodimer (NR concentration 270 nM)
# Method in brief: (§1)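 Custom Agilent 4×180K protein-binding microarrays carried double-stranded probes. Their 34-nt variable regions held direct-repeat seeds, single-nucleotide variants, half-site ablations and random human genomic background sequences. Arrays were incubated 1 h with ligand-free nuclear receptor dimers in PBS pH 7.4, 2% milk, 0.02% Triton X-100, 1 mM DTT, 0.2 mg/mL BSA and 0.4 mg/ml salmon testes DNA. Antibodies against each partner (one per run) detected binding, and scanned fluorescence was regression-normalized. Binding z-scores use random background probes as reference.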
# [2] = system: RARg:RXRa (NR concentration 270 nM, RXRa partner concentration 90 nM)
# Method in brief: as §1
# [3] = system: RARg homodimer (NR concentration 270 nM)
# Method in brief: as §1
# [4] = system: RXRa DBDmut IVT, anti-RXR (DBD mutation: RXRa K156A/R161A, NR concentration 90 nM)
# Method in brief: as §1
# [5] = system: RXRa homodimer (NR concentration 180 nM)
# Method in brief: as §1
# [6] = system: THRa:RXRa (NR concentration 90 nM, RXRa partner concentration 90 nM)
# Method in brief: as §1
# [7] = system: THRa homodimer (NR concentration 90 nM)
# Method in brief: as §1
# [8] = system: VDR:RXRa (NR concentration 270 nM, RXRa partner concentration 90 nM)
# Method in brief: as §1
# [9] = system: VDR homodimer (NR concentration 270 nM)
# Method in brief: as §1
Sequence,PBM binding z-score [1],PBM binding z-score [2],PBM binding z-score [3],PBM binding z-score [4],PBM binding z-score [5],PBM binding z-score [6],PBM binding z-score [7],PBM binding z-score [8],PBM binding z-score [9]
CCTAGTTGGTCAGGGTCACACACGCTATAGGTAC,3.88,4.11,3.38,1.6,4.93,3.63,2.49,4.17,2.69
CGAACTAGGTCATGCAGGACAGTGAATACATTGA,2.8,3.87,4.66,1.87,2.67,2.96,1.35,4.23,1.31
CAAACTAGGTCACAGAGGTCCAAGTCCGTGCGTA,3.68,4.67,5.11,1.99,3.35,3.83,1.52,5,2.2
ATCGAAAGGTCGTGAGGTGCGTATACAGAAAGGC,2.59,4.2,3.57,1.16,4.65,2.45,-0.17,6.03,1.59
ACCTCTAGGTAACCAAGTTCAGTGAATGCCGAAC,1.28,0.433,0.365,0.736,0.358,1.25,0.385,3.96,2.26
AATACAGAGTCATCGTAGGCCAGAGTACGCACAG,0.0687,0.22,0.465,-0.473,0.406,1.69,-0.921,-0.242,0.0153
GCGACTGGGGCAAAGCAGGTTACCATCAGGTTGG,0.97,0.227,0.303,-0.245,0.557,2.72,-0.213,-0.194,-0.458
TCTTGTAGATCAAGCAGGTAAAGAAAGCCTGAGT,-0.462,-0.262,-0.32,0.476,-0.157,0.095,-0.499,0.212,-0.555
GCTTACGGGTCAAAGGTTAGAGCATGAATAGAAT,3.1,6.33,4.54,2.02,8.91,3.6,-0.338,4.84,0.946
GATACAGGGTCAAGGGCAGAGTACGCGTATTGAT,3.91,5.63,5.26,2.38,6.19,3.7,1.49,4.62,3.28
TCGAGTAGGTTACCAATGGTGCATTCAGCTTTCT,-0.0825,0.138,0.0849,0.244,0.365,-0.118,-0.617,0.228,-0.499
TCAATTAGTTGATTAGGGCAACCGAAACAGCGGA,0.454,0.298,0.178,0.983,0.591,0.541,0.0743,0.35,0.229
AATACAGGGTCATCATAGGCCAGAGTACGCACAG,3.57,5.66,5.42,3.54,6.89,4.39,1.78,5.14,3.46
AGAACGAGGGCTATGAGTTGATAGCACGGGTGGC,-0.36,-0.0451,-0.0854,-0.264,0.416,-0.476,-0.913,0.114,-0.036
CGAACTAGGTCATTGACAGGACAGTCAATAGTAA,2.6,4.51,4.14,2.45,2.29,2.83,0.652,2.29,1.07
CGTACTAGGTCAGAACAGGACAGTGAAGGATGAT,2.2,2.5,3.38,0.907,0.946,3.33,0.353,0.861,0.141
ATCGAAAGGTCGAGGGTGAGTATACCCACCCGAA,2.59,4.14,4.24,0.471,4.59,1.94,-0.00779,2.68,0.138
GCTATTAGTTGAAAGGGCAAGCGAATGATTCTCG,1.71,1.06,1.04,0.747,1.06,0.545,-0.289,0.461,0.401
CCTAGAAGGCCAGGGTCACTCAAGCATTTCGCTT,3.02,3.47,3.15,0.637,3.9,2.96,1.16,2.94,2.13
CCGACTGGGGCAGAAAGGTTACCTTACCATCCGG,1.97,1.25,0.987,-0.233,1.28,1.39,0.772,0.875,-0.247
ACTAGCAGGCCAAGTTTGGATCACTCAAACAAAG,-0.0539,-0.0446,0.341,-0.14,-0.454,-0.0937,-0.67,-0.621,-0.0821
GAGACTGGGGCAAAGCAGGTTACCATAAGGTTGG,1.54,0.842,0.776,-0.396,0.474,3.14,0.644,0.398,-0.202
GCTAGCAGGCCAGTTGGGTCACTCAATGACGGGC,1.76,0.797,0.963,-1.01,0.522,1.45,0.0151,-0.00125,-0.361
ATCTCTAGGGAAAAGTTCAGTGAATCCCGAGGAT,2.03,1.23,1.69,0.323,0.636,0.24,-0.457,0.557,1.22
TCTGCTAGGTCAGTTGGTCAGCTAGCGAGCTGCC,2.51,2.7,3.71,0.477,0.644,1.18,-0.284,-0.184,-0.49
TGAATGAGGTTATAAGATCATGGAACGTTGCAAA,0.204,1.76,0.935,0.832,2.42,1.71,0.0513,1.44,0.42

Sequence,PBM binding z-score [1],PBM binding z-score [2],PBM binding z-score [3],PBM binding z-score [4],PBM binding z-score [5],PBM binding z-score [6],PBM binding z-score [7],PBM binding z-score [8],PBM binding z-score [9]
TCTTGTAGATCAATAGAGGTTAAAAAAGTGCGCT,1.19,0.821,0.586,0.81,1.39,2.21,-0.13,1.94,0.48
CGTCAAAGTTCAACTAAGGTAGCGTAAAGCACGC,4.16,5.74,6.39,4.42,4.96,5.06,0.699,4.35,4.01
TCATATAGGTAAAATGTGAAAGTCGGTGTGGTAA,-0.199,0.0549,-0.0961,1.45,0.646,-0.0922,-0.336,0.774,-0.00299
CCTACTTGGCCACGAAAGGTCATTGATTCAGTGA,4.61,4.77,4.41,1.36,5.16,3.44,1.3,4.14,2.78
GCGACTGGGGCAACGCAGGTTACCATAAGGTTGG,1.32,0.851,0.785,-0.722,0.638,2.88,0.105,-0.0248,-0.176
AGAACGAGGGTAATGAGTTGATAGCACGGGTGGC,-0.134,0.312,0.371,0.405,0.5,-0.0331,-0.615,3.47,1.53
TCTATTCGTTGATTAGGGCAACCGAAACAGCGGA,0.244,0.485,0.548,0.758,0.477,0.404,0.073,0.441,-0.134
TGAATGAGGTTAAAGATCAGGTAACGTGGCGTCG,0.893,2.55,1.38,0.98,3.9,3.29,1.42,1.92,0.674
CGACCAAGGTCAGCAGGTCAGTGAAAGCGACGTG,4.67,6.06,6.15,2.12,4.83,3.54,1.63,3.67,1.16
CGTCCAAGTTCAATGCTAGGTCAGTGAAAGCATT,3.86,5.74,4.36,4.53,2.5,3.53,1.21,4.26,4.43
ACTCGGAGGACAAAGGTCTGAGCTACGCCAGTGA,0.62,0.869,0.954,0.352,0.0538,0.538,-0.424,-0.29,-0.296
CCAGACAGGTGAAAGGTAACTCGGTCTGGTACGC,0.705,1.23,0.639,-0.242,2.27,0.879,0.0486,0.865,-0.126
ATCCCAAGGTGATCGTGAGGTCGTTGATACTAAC,1.61,1.97,0.447,0.515,1.21,3.42,2.59,2.87,2.9
ATACCAAAGTGATCGTGAGGTCGTTGATACTAAC,1.13,0.445,0.273,1.02,0.855,2.76,2.01,2.02,3.16
TCATATAGGTAAAGGTGAAAGCCGAACGATATGA,1.16,1.44,1.18,0.508,1.93,1.47,-0.707,0.743,-0.196
CCGACTGGGGCATAAGGTTAGCATAAGCCAGCCC,1.26,0.672,0.69,-0.721,0.224,1.01,0.298,-0.409,-0.543
CTTCCAAGGTCAATGCTAGGTCAGTGAAAGCATT,4.79,7.32,6.93,3.55,5.39,4.33,3.09,4.72,2.95
GCTCGGAGGACAAGGTCAGAGCTTTGTCCGTAGA,2.9,3.28,3.6,0.373,2.33,2.87,1.13,1.34,0.705
CTCGACAGGTCGTGCTCAGGTGAGTATACCAAAC,1.11,2.21,1.33,0.53,1.3,3.08,0.709,0.597,0.293
GATACAGGGTCAAGGCCCGAGTACGCGTATTGAT,3.19,5.42,5,2.42,5.69,3.47,0.807,4.28,2.35
CGAACTAGGTCATCCAGGACAGAGAATACATTGA,2.81,4.02,4.59,2.33,3.1,3.49,1.8,4.48,1.64
ACTAGGAGGCCAAGTTTGGGTCACTCAAACAAAG,2.66,3.46,2.56,0.0297,1.08,2.74,1,1.08,0.935
CCGACTGGGGCCGAAAGGTTACCATACCATCCGG,2.41,2.18,1.28,-0.679,2.15,1.14,-0.247,0.789,-0.349
ATCGAAAGGTCGTGAGGGGAGTATACAGAAAGGC,2.78,4.4,3.89,1.72,5.16,2.72,0.843,3.55,1.42
CGTCAAAGCTCAAGGTAACGTAACAGAAAGCAGC,-0.207,0.00785,0.083,-0.317,0.0693,1.29,0.693,-0.278,-0.4
TCACATAGGTAAATGCTAGGTGAAAGTCCGATCT,0.255,0.301,0.189,1.17,0.654,1.31,0.359,0.334,-0.199
